Rows were chosen to be rich in hits. Some 4% of all compounds tested hit in one or more screens of this group.
GDH-TPI counter: GDH-TPI coupled enzyme inhibition counter-screen; inhibition, % at 4.8 µM; GDH-TPI coupled enzyme counterscreen, NADH absorbance; actives 1.2% (n = 360,000);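 also: 0% = DMSO wells and 100% = wells lacking the enzyme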
Mtb betalactam: beta-lactam sensitization of Mtb H37Rv; M. tuberculosis H37Rv growth with meropenem, percent inhibition; inhibition, % at 25 µM; actives 0.27% (n = 330,000); AID 434955; call rule not given here;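 also: growth measured after seven days incubation then overnight dye step; 0% = bacteria only wells and 100% = bacteria with antibiotic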
FBA Mtb inh: Mtb fructose-bisphosphate aldolase inhibition. purified M. tuberculosis FBA, fluorescence read-out. inhibition, % at 1 µM. actives 2.3% (n = 360,000); in the data active = inhibition above about 27%;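 also: 0% = vehicle and 100% = reference inhibitor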
Target sequence (P9WQA3 whole entry, looked up): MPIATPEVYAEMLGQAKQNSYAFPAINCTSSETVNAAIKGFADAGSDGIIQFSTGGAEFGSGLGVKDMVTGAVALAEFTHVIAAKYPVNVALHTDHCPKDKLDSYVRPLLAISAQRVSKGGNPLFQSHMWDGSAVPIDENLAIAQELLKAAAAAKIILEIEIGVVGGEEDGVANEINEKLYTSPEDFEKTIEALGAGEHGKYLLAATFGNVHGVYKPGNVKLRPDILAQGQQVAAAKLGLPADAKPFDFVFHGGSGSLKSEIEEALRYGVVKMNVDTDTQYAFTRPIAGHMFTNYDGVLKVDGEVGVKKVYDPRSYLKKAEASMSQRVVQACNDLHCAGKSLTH
MazF activator: activators of E. coli MazEF toxin-antitoxin RNase; FAM/BHQ RNA-DNA oligo cleavage fluorescence, 5 h; activation, % at 20 µM; actives 0.32% (n = 350,000); in the data active = activation above about 50%
Target sequence (P0AE70 whole entry, looked up): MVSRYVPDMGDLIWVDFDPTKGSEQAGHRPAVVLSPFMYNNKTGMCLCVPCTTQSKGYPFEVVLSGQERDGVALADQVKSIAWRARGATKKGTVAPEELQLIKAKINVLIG
CCHFV vOTU inh: CCHFV vOTU protease inhibition. actives 0.55% (n = 370,000). AID 651958. Pep-AMC fluorescence. inhibition, % at 11.5 µM; also: 0% = vehicle wells with enzyme and 100% = no enzyme wells
The depositor's hits bear a star; · = no result shown; + = active, no number. Rule as the data show it, unless noted: active = inhibition above about 30%; inactive = the rest.

SMILES | GDH-TPI counter | Mtb betalactam | FBA Mtb inh | MazF activator | CCHFV vOTU inh
CN(C)c1nc(N)c([N+](=O)[O-])c(NCCO)n1 | 51* | 7 | -2 | 13 | 17
NS(=O)(=O)c1cc(C(=O)N=Nc2c(O)[nH]c3ccccc23)ccc1Cl | 34* | 2 | 2 | 13 | 10
Cc1cc(/C=C2\C(=O)NC(=O)N(Cc3ccccc3Cl)C2=O)c(C)n1-c1ccc(C(=O)O)cc1 | 5 | 1 | -1 | 59* | 8
O=C(OC12CCCN(C1)/C(=C/c1ccc(Cl)cc1)C2)c1cccc(F)c1 (stereo not given) | · | · | · | · | 5
COc1ccc(/C=N/Nc2nc(=O)[nH]nc2C)cc1OC | 48* | -11 | 3 | 14 | 24
COc1ccc(C(=O)C2(C(=O)NCCO)CC(c3ccccn3)=NO2)cc1 (stereo not given) | · | · | · | · | -3
Clc1ccc(-c2nnc(SCc3cccc4ccccc34)n2Cc2ccco2)cc1 | · | · | · | · | 17
CNc1cncc(-c2ccoc2)n1 | 6 | · | 177* | · | -261
CN(C)c1oc(-c2ccccc2F)nc1C#N | 22 | 4 | + | 13 | -174
COc1ccc(-c2cnc3c(NC=O)cc(-c4ccc(S(C)(=O)=O)cc4)cn23)cc1OC | 12 | · | 2 | · | -6
CCOC(=O)c1ccc(N2Cc3ccccc3C2=NC(=O)c2cccc([N+](=O)[O-])c2)cc1 | 22 | 94 | 6 | 6 | -1
CN(C)Cc1c(O)ccc2c3c(c(=O)oc12)CCCCC3 | 25 | -11 | + | -3 | -210
C=CCN1C[C@@H](COCc2ccccc2)Oc2cc(F)ccc2S1(=O)=O | · | · | · | · | 1
COc1ccc2cc(-c3ccccc3)c(=O)oc2c1 | 30 | -5 | + | -16 | -378
CC(C)(C)OC(=O)N1CCC[C@@H]1C(=O)N1CCC[C@H]1C(=O)NCc1ccccc1 | · | · | · | · | -10
COc1ccc(Cn2c(N)c(C#N)c3nc4ccccc4nc32)cc1 | 8 | 100 | 179* | 7 | -118
CC1=C(C(=O)OC2CCCCCC2)C(c2ccc(C)o2)C2=C(CCCC2=O)N1 (stereo not given) | 13 | 6 | 3 | 2 | 4
CN(C)c1ccc(C=NCCC2(c3ccccc3)CCOC(C)(C)C2)cc1 (stereo not given) | 56* | -6 | 0 | -17 | 7
N#Cc1nc(-c2ccccc2)oc1NCC1CCCO1 (stereo not given) | 6 | 4 | 171* | -4 | -54
C/C(=C\C(=O)c1ccccc1)NCc1ccc(F)cc1 | 31* | -5 | 3 | 0 | 14
CC1(C)CC(=O)C=C(Nc2ccccc2NC(=O)c2cc(F)ccc2F)C1 | · | · | · | · | -2
COc1ccc(C2C(C(C)=O)=C(O)C(=O)N2CCc2ccccc2)c(OC)c1 (stereo not given) | 37* | -3 | -3 | -10 | 9
COC(=O)C1CN(Cc2ccc(C)cc2)CCS(=O)(=O)N1Cc1cn(Cc2ccc(F)cc2)nn1 (stereo not given) | · | · | · | · | -1
O=[N+]([O-])c1ccc(O)c(C=NNc2ccc(S(=O)(=O)O)cc2)c1 | 52* | · | -9 | 0 | 16
Cc1cccc(CC2S/C(=N/N=C/c3ccco3)NC2=O)c1 (stereo not given) | 20 | 1 | 1 | -1 | 11
SMILES | GDH-TPI counter | Mtb betalactam | FBA Mtb inh | MazF activator | CCHFV vOTU inh
COc1cc(CNc2ccc(N3CCCCC3)cc2)ccc1OCC(=O)NC(C)(C)C | 17 | 0 | -3 | -3 | -3
COC[C@@H](OC(C)=O)[C@H]1OCc2ccccc2[C@@H]1/C=C/c1ccccc1 | · | · | · | · | -3
COc1ccc(Cl)cc1-c1cc(C(=O)NCc2cc(C(F)(F)F)cc(C(F)(F)F)c2)[nH]n1 | 4 | · | -3 | · | 5
CC(O)CNc1ccc(-c2n[nH]c(=O)c3ccccc23)cc1[N+](=O)[O-] (stereo not given) | 14 | 0 | -5 | 6 | 2
Cc1nc(CC(=O)c2c(C)cc(O)cc2O)cs1 | 37* | 8 | 0 | -5 | -3
CCOc1ccc(NC(=O)CN(C)C(=O)c2cc(C)oc2C)cc1OCC | 6 | -6 | 1 | 4 | -3
COc1ccc(N=Cc2ccc(N(CCC#N)CCC#N)cc2)cc1 | 49* | · | -3 | 13 | 14
COc1ccc2c(c1)CO[C@H]([C@H](O)CO)[C@H]2/C=C/c1ccccc1 | · | · | · | · | -11
Cc1cccn2c(=O)c3cc(S(=O)(=O)c4ccc(Br)cc4)c(=N)n(C4CCCC4)c3nc12 | -4 | -8 | 0 | -9 | -2
CCNC(=S)NNC(=O)c1cc(-c2cccc(OC)c2)nc2ccccc12 | 0 | 5 | -1 | -2 | -7
C[C@H](O)[C@@H]1CN2CCc3ccc(N4CCOCC4)cc3[C@@H]2C[C@@H]1N(C)CC1CCCCC1 | · | · | · | · | -4
CCN(CC)C(=O)CC[C@H]1CC[C@]2(CCCN(Cc3ccc(Br)cc3)C2)O1 | · | · | · | · | 9
CN(C)CCCNc1oc(-c2cccc(Cl)c2)nc1C#N | 1 | 46 | 174* | -2 | -69
O=C(COCc1ccccc1)N1CC[C@H]2[C@H](CCCN2Cc2ccc(F)cc2)C1 | · | · | · | · | 0
CC(C)Oc1ccc(C(=O)N/N=C/c2ccc(-c3ccc(S(=O)(=O)Nc4ncccn4)cc3)o2)cc1 | 50* | 94 | 31* | 2 | -5
CC(=O)Nc1ccc2c(COC(=O)[C@H](C)N3C(=O)C4CCCCC4C3=O)cc(=O)oc2c1 (stereo not given in full) | 32* | -1 | + | -1 | -199
CC1(C)CC(=O)C2=C(C1)Nc1ccccc1NC2c1ccccn1 (stereo not given) | 42* | 0 | -2 | -6 | 0
COC(=O)c1ccc(CSc2ncnc3c2sc2nc(N4CCOCC4)c4c(c23)CCCC4)o1 | 32* | 0 | 4 | -19 | 2
CCc1c(C)c(C#N)c2nc3ccccc3n2c1NCCCN(C)C | 7 | · | 3 | 0 | 7
O=C(NCc1cccs1)C(=O)c1cn(CC(=O)N2CCOCC2)c2ccccc12 | 16 | -9 | -2 | 1 | -12
COCCNC(=O)c1c(NC(=O)c2ccc(Br)o2)n(Cc2ccccc2)c2nc3ccccc3nc12 | 27 | 86 | 27 | -14 | -8
CCOc1c(C(N)=O)c(-c2ccccc2)c2c(=O)[nH]c3ccccc3n12 | 14 | 1 | 112* | 8 | -1
Cc1ccc(Cn2nnc3c2-c2ccccc2S(=O)(=O)N(C)C3)cc1 | · | · | · | · | 5
C#CCCCN([C@H](C(=O)OC)C(C)C)S(=O)(=O)c1ccccc1Br | · | · | · | · | 5
Cc1csc2ncc(C(=O)Nc3ccccc3F)c(=O)n12 | 31* | -6 | -2 | 1 | -1
Cc1ccc(Cn2c(N)c(S(=O)(=O)c3cccs3)c3nc4ccccc4nc32)cc1 | 8 | -13 | 18 | -15 | -9
C[C@H]1COc2cccc(F)c2S(=O)(=O)N1C | · | · | · | · | -2
Cc1ccc2nc3c(cc(C(=O)NCC4CCCO4)c(=N)n3C3CCCC3)c(=O)n2c1 (stereo not given) | 6 | -4 | + | -27 | -371
